Bioassay records deposited in PubChem BioAssay by several laboratories.
TLR9-MyD88 block = inhibitors of TLR9-MyD88 association in cells, primary screen, cell-based, CHO, BLA complementation, fluorescence. Toll-like receptor 9 (Homo sapiens) + Myeloid differentiation primary response protein …. inhibition, % at 4.98 µM. CCF4 FRET ratio. actives 0.21% (n = 340,000). AID 504734, 2011;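 active = inhibition above the mean over all tested compounds plus 3 SD, cut at about 21% in these data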;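 also: 0% = DMSO only wells and 100% = clavulanate BLA inhibitor control wells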
Mcl1 Bid PPI = Mcl-1/Bid binding inhibitors, primary screen, biochemical, TR-FRET, 1536-well. inhibition, % at 21.7 µM. actives 0.97% (n = 220,000). TR-FRET Mcl-1/Bid-Dy647 peptide binding. Induced myeloid leukemia cell differentiation protein Mcl-1 (Homo sapiens), Q07820;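 active = compounds that cut the binding signal by more than half at the single screening dose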;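 also: His-tagged Mcl-1 with europium anti-His antibody binding Bid BH3 peptide; 0% = Mcl-1 plus peptide wells and 100% = peptide-only wells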
Mcl-1 Bim block = inhibitors of Bim peptide binding to Mcl-1, primary screen, biochemical, bead-based flow cytometry, multiplex; Induced myeloid leukemia cell differentiation protein Mcl-1 (Homo sapiens), Q07820; Bim peptide-Mcl-1 binding; inhibition, % at 10 µM; actives 0.1% (n = 190,000); AID 1009, 2008; in the data active = inhibition above about 40%;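 also: 0% = no compound tracer wells and 100% = peptide blocker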
Mcl1 Noxa PPI = Mcl-1/Noxa binding inhibitors, primary screen, biochemical, TR-FRET, 1536-well; Induced myeloid leukemia cell differentiation protein Mcl-1 (Homo sapiens), Q07820; actives 1.5% (n = 220,000); AID 1022, 2008; TR-FRET Mcl-1/Noxa peptide binding, 2 h; inhibition, % at 21.7 µM;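 active = compounds that cut the protein-peptide binding signal by more than 50% relative to plate controls in a single-dose test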;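 also: His-tagged Mcl-1 with rhodamine Noxa BH3 peptide and terbium anti-His antibody; 0% = Mcl-1 plus Noxa peptide wells and 100% = peptide-only wells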
NOD2-RIPK2 inh = NOD2-RIPK2 binding disruptors in cells, primary screen, fluorescence, CHO cells, BLA complementation. Receptor-interacting serine/threonine-protein kinase 2 (Homo sapiens), O43353. actives 0.38% (n = 360,000). CCF4 ratio. AID 624267, 2012. inhibition, % at 4.98 µM; in the data active = inhibition above about 21%;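 also: 0% = vehicle only and 100% = reference blocker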
Target sequence (O43353 whole entry, looked up): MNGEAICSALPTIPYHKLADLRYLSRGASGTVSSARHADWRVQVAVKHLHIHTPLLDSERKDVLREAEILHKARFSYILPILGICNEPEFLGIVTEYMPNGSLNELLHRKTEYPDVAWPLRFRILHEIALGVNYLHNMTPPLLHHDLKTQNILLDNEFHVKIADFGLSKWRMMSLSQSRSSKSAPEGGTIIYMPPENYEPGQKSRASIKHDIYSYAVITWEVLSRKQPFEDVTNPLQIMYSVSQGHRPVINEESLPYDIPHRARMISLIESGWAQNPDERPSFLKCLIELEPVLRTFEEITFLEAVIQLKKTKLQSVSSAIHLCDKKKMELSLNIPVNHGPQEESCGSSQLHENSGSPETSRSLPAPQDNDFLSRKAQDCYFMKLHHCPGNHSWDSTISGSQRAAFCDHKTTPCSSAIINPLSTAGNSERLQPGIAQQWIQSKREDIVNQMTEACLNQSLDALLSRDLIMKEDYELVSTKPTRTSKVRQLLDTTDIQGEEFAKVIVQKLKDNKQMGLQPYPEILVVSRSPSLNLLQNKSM
TLR4 MyD88 comp = inhibitors of TLR4-MyD88 association in cells, primary screen, cell-based, HeLa CL3-4, BLA complementation, FRET ratio; HeLa CL3-4 TLR4/MyD88 BLA complementation; inhibition, % at 8.4 µM; actives 0.18% (n = 200,000); in the data active = inhibition above about 25%;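 also: 0% = vehicle and 100% = reference inhibitor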
Active calls of the source: *; . = not tested or not shown. Sampled rows, rich in hits. Any-hit rate of the full collection: about 1.8%.

SMILES | TLR9-MyD88 block | Mcl1 Bid PPI | Mcl-1 Bim block | Mcl1 Noxa PPI | NOD2-RIPK2 inh | TLR4 MyD88 comp
CC1CCc2c(sc3ncn(CC(=O)N=Nc4c(O)[nH]c5ccccc45)c(=O)c23)C1 (stereo not drawn) | 5 | 68* | . | 20 | 4 | .
COc1ccccc1OCC(=O)Nc1ccc(N2CCCCC2)cc1 | 5 | -27 | -3 | 36 | 3 | 5
CCO[C@H]1OC(C(N)=O)=C[C@@H](c2ccccc2)[C@@H]1CCCO | 9 | 51* | -1 | -15 | 4 | -4
COc1cccc(NC(=O)C(=O)N/N=C/c2cc(C)n(-c3ccc(Cl)c(Cl)c3)c2C)c1 | 0 | 93* | 2 | -1 | 1 | -12
Cn1c(C2CCCCC2)nc2c1c(=O)[nH]c(=O)n2Cc1ccccc1 | 3 | -40 | -2 | 9 | -9 | -11
CN(C)c1ccc(-c2csc(C(O)c3cccc(Cl)c3)n2)cc1 (stereo not drawn) | . | . | . | . | 6 | .
O=C1NC(=Nc2ccccc2)S/C1=C\C=C\c1ccco1 | 4 | 42 | -6 | 112* | -11 | 9
CC(=O)c1ccc(OCCCC(=O)NCCc2ccc(C(F)(F)F)cc2)cc1 | -1 | . | . | . | 3 | .
COc1ccc(N2CCN(CCN3C(=O)c4ccccc4C3=O)CC2)cc1 | 4 | . | . | . | -6 | .
C#CCOCCOCCOCCNc1nc(N2CCN(C(=O)CCCCCCCCCCNC(=O)[C@@H](CCSC)n3cc(CCO)nn3)CC2)nc(N2CCN(C(=O)CCCCCCCCCCNC(=O)[C@H]([C@@H](C)CC)n3cc(CCCCN=C(N)N)nn3)CC2)n1 | 1 | . | . | . | 30* | .
NC(=O)N/N=C/c1ccc(-c2ccc(S(=O)(=O)Nc3ncccn3)cc2)o1 | 1 | . | . | . | -8 | .
CCOc1ccc2nc(C)cc(Nc3ccc(N4CCOCC4)cc3)c2c1 | . | -5 | -2 | 62* | . | -2
O=C1NCCCC2c3cc(O)c4ccccc4c3OC12N1CCCCC1 (stereo not drawn) | . | 0 | 5 | 78* | . | -8
COc1ccc(Cl)c2sc(N(CCN(C)C)C(=O)CCS(=O)(=O)c3ccc(C)cc3)nc12 | -7 | . | . | . | -9 | .
CCCC[n+]1ccc(-c2nc3ccc([N+](=O)[O-])cc3[nH]2)cc1 | -6 | -4 | -3 | 14 | -7 | -10
CCOC(=O)c1c(NC(=O)CC(C)C)sc(C(C)=O)c1C | 0 | 6 | . | -20 | -9 | 17
CCN(CC)CCNC(=O)CCCCn1c(=S)[nH]c2c([nH]c3ccc(OC)cc32)c1=O | 5 | -59 | 0 | 61* | -14 | -8
O=C(NCCN1CCOCC1)c1cc(Cl)ccc1[N+](=O)[O-] | . | 5 | 73* | 7 | . | 0
C#CCOCCOCCOCCNc1nc(N2CCN(C(=O)[C@H](CCCCN)n3cc(CCCC)nn3)CC2)nc(N2CCN(C(=O)[C@H](Cc3ccc(O)cc3)n3cc(CCO)nn3)CC2)n1 | 6 | 57* | -1 | 45 | -13 | -16
Nc1ccc(Nc2nc(-c3cc4ccccc4oc3=O)cs2)cc1 | 3 | -31 | 0 | 59* | 0 | 3
COc1ccccc1-n1c(SCc2cc(=O)oc3cc(O)ccc23)nc2ccccc2c1=O | -10 | -71 | -1 | 67* | -14 | 6
Cc1cc2nc3c(=O)[nH]c(=O)[nH]c3nc2c([N+](=O)[O-])c1N | 0 | -46 | 14 | 71* | -5 | -13
O=C(CN1CCN(c2ccc(O)cc2)CC1)Nc1cc(S(=O)(=O)N2CCCC2)ccc1Cl | -2 | -91 | -1 | 57* | 1 | -6
O=C(CCCc1ccccc1)N=C1SC2CS(=O)(=O)CC2N1c1ccccc1F (stereo not drawn) | 2 | . | . | . | -7 | .
Cc1occc1C(=O)NNC(=O)Nc1ccc([N+](=O)[O-])cc1 | 9 | 82* | 0 | 4 | 12 | 2
CCOC(=O)Cc1csc(SCC(=O)Nc2sc3c(c2C(N)=O)CCC3)n1 | 5 | -39 | -1 | 71* | -4 | 10
CC1(C(=O)NS(=O)(=O)c2ccccc2Cl)CCN1C(=O)Cc1ccccc1Cl (stereo not drawn) | . | . | . | . | -6 | .
COc1ccc(-c2ccc(SCC(=O)NC3CCCCC3)nn2)cc1OC | 2 | . | . | . | -4 | .
CCOC(=O)c1sc(NC(=O)Nc2ccc(Cl)cc2)cc1C | -4 | 7 | 2 | 100* | -2 | -8
